The record followed here is PubChem BioAssay AID504700 (The Scripps Research Institute Molecular Screening Center, 2011).

About 270 (0.079%) of roughly 340,000 compounds were called active.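 Rule for the calls: active = activation above a cutoff set at the mean over all compounds plus 3 SD (cut at about 18% in these data); inactive = the rest.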 The entries come from a sample that favours actives as a whole. Where a SMILES comes first, the peptide text is derived from it.

Sequence of cAMP-dependent protein kinase catalytic subunit beta (Homo sapiens) + cAMP-dependent protein kinase type II-beta regulatory subunit (Homo sapiens) (P31323 whole entry, looked up, other chains not shown, the tested form may be a part): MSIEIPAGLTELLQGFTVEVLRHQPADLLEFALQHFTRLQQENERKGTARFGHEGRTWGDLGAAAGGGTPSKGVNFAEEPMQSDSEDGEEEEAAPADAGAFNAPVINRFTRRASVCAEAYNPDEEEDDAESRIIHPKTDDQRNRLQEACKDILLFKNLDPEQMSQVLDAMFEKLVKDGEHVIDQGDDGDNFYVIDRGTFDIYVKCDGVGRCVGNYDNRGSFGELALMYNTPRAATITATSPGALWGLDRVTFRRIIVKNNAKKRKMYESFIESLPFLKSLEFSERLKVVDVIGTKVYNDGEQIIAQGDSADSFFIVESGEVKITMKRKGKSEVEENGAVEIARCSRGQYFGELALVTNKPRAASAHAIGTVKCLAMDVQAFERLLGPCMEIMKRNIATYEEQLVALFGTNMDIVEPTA

This assay concerns the target cAMP-dependent protein kinase catalytic subunit beta (Homo sapiens) + cAMP-dependent protein kinase type II-beta regulatory subunit (Homo sapiens) (UniProt P22694+P31323). Kind of assay: activators of PKA-R2B holoenzyme, primary screen, biochemical, fluorescence polarization, Cy5-IP20, human (AID 504700).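 Note: higher means more holoenzyme dissociation and a rise in polarization.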 The note with it: PKA-R2B holoenzyme dissociation, at 11.4 µM, hits give high values, 0% DMSO only, 100% 113 µM cGMP, R2B truncated from residue 108, S112A mutant. (In general: In fluorescence polarisation assays a small probe gives low polarisation when free and higher when bound to something large.)
For `COc1ccccc1-c1n[nH]nc1C1=CC(=O)CC(C)(C)C1`, the activation is -8.69% (inactive). In the case of `O=C(C1CCCO1)N1CCN(C(=O)C23CC4CC(CC(C4)C2)C3)CC1` (centres undefined) it was 7.92% (inactive); in that of `CCc1cccc(CC)c1N1C(=O)CC(Sc2ccccc2N)C1=O` (centres undefined), 3.56% (inactive); in that of `COc1ccc2nc(-c3ccccn3)ccc2c1`, -2.17% (inactive). In the case of `O=C(COC(=O)c1cncc(Br)c1)Nc1ccc(S(=O)(=O)N2CCOCC2)cc1` it was -6.43% (inactive); in that of `C[C@@H]1CN([C@H](C)CO)C(=O)CCCn2nncc2CO[C@@H]1CN(C)S(=O)(=O)c1cccc(C#N)c1`, 5.67% (inactive); in that of `O=C(NCc1ccccc1)C1CNCC(C(=O)NCc2ccccc2)C1` (centres undefined), 9% (inactive). In the case of `CCC(Oc1ccccc1)C(=O)OCC(=O)Nc1c(C)nn(-c2ccccc2)c1C` (centres undefined) it was -5.13% (inactive). Consider `COCCCn1c(=O)/c(=C/c2ccccc2OC(C)C)s/c1=C(\C#N)C(=O)Nc1ccc(C(=O)O)cc1`, for which the activation is 0.06% (inactive).

`Cc1ccccc1NC(=O)Cc1nc(COC(=O)C(C)(C)Oc2ccc(Cl)cc2)cs1`: the activation was 3.15% (inactive). In the case of `COc1ccc(C(C)(C)C)cc1NC(=O)CN(C)C1=NS(=O)(=O)c2ccccc21` it was -0.8% (inactive). In the case of `COc1ccc(-n2c(-c3ccc(Cl)cc3)n[nH]c2=S)c(OC)c1` it was 13% (inactive); in that of `COc1ccc(C/C(C)=N/NC(=O)c2ccncc2)cc1`, 18.7% (active). In the case of `Cc1ccc([C@H]2C[C@H](O)[C@@H](n3cc(COC(=O)c4ccccc4)nn3)CN2C(=O)C2CCCCC2)cc1` it was -12.7% (inactive); in that of `C[C@@H]1CN([C@H](C)CO)C(=O)c2cc(Br)cnc2O[C@@H]1CN(C)Cc1cncnc1`, 2.5% (inactive).

In the case of `COc1ccccc1C1SCCN1C(=O)c1ccc([N+](=O)[O-])cc1` (centres undefined), the activation was 0.16% (inactive). In the case of `CC(C)CCOc1ccc(C(=O)Nc2cc(S(=O)(=O)N3CCOCC3)ccc2N2CCOCC2)cc1` it was -1.72% (inactive); in that of `Cc1ccc(CN(C)C[C@@H]2OCc3cnnn3CCCC(=O)N([C@@H](C)CO)C[C@H]2C)cc1`, -5.57% (inactive); in that of `CC(C)(C)c1ccc(C(=O)N2CCC(C(=O)N3CCCCC3)CC2)cc1`, 19.2% (active). In the case of `CC1(C)CC(=O)C=C(c2ccccc2CO)C1=O` it was -3.08% (inactive). In the case of `O=C(OCc1ccccc1)N1CCC2CC1c1cc(N3CCN(S(=O)(=O)c4cc(Cl)cc(Cl)c4)CC3)ccc12` (centres undefined) it was -12.1% (inactive); in that of `O=C(COC(=O)c1ccc(S(=O)(=O)N2CCCCCC2)cc1)Nc1ccccc1C(F)(F)F`, -16.8% (inactive). Turning to `C[C@@H]1CN([C@@H](C)CO)C(=O)c2cc(Br)cnc2O[C@H]1CN(C)Cc1ccc(-c2ccccc2)cc1`, the activation is 1.42% (inactive). In the case of `CC(C)N=C1CCCC1C(=S)SSC(=S)C1CCCC1=NC(C)C` (centres undefined) it was -0.99% (inactive). In the case of `C[C@H]1CN([C@@H](C)CO)S(=O)(=O)c2ccc(-c3cccc(F)c3)cc2O[C@@H]1CN(C)C` it was -5.98% (inactive); in that of `O=C(COC(=O)Cc1ccc(Cl)cc1Cl)NCc1ccco1`, -1.41% (inactive). In the case of `O=C(NCCc1cccc(F)c1)C1CC(O)CN1C(=O)Nc1ccccc1` (centres undefined) it was -8.6% (inactive).

For `Cc1csc(=O)n1CCC(=O)OCC(=O)Nc1ccc(N2CCOCC2)cc1`, the activation was -13.7% (inactive).

Take `Cc1ccccc1-c1ccc2c(c1)O[C@@H](CN(C)Cc1ccc(C(=O)O)cc1)[C@@H](C)CN([C@H](C)CO)S2(=O)=O`: the activation was 1.68% (inactive). In the case of `COc1ccc(CN2C(=O)C(CC(=O)NCCN3CCOCC3)CC(C(=O)N(C(C)C)C(C)C)=C2C)cc1` (centres undefined) it was -6% (inactive); in that of `O=C(CCCN1C(=O)c2cccc3cccc(c23)C1=O)N1CCN(Cc2ccc3c(c2)OCO3)CC1`, 18.8% (active); in that of `O=C(O)C1=C(C(=O)O)C2CCC1C2`, 19.1% (active). In the case of `C[C@@H]1CN([C@@H](C)CO)C(=O)c2cc(NS(C)(=O)=O)ccc2O[C@@H](C)CCCCO[C@H]1CN(C)C(=O)Nc1ccc2c(c1)OCO2` it was 3.71% (inactive); in that of `O=C(Nc1ccc2c(c1)[C@@H]1C[C@@H](CC(=O)N3CCCCC3)O[C@@H](CO)[C@@H]1O2)NC1CCCCC1`, -11.6% (inactive).

Turning to `COc1ccccc1-n1c(SCC(=O)Nc2ccc(Cl)cc2)nc(O)c(Cc2ccccc2)c1=O`, the activation was 0.18% (inactive). `CC(=O)Nc1ccc2nc(NC(=O)CS(=O)(=O)c3ccc(F)cc3)sc2c1`: the activation was -8.48% (inactive). In the case of `CNS(=O)(=O)c1ccc2c(c1)[nH]c(=S)n2C` it was 9.72% (inactive); in that of `O=C(CNC(=O)c1ccccc1)NCC(=O)OCC(=O)c1ccccc1` (HELM PEPTIDE1{[O=C(c1ccccc1)[*:2]].G.G.[O=C(CO[*:1])c1ccccc1]}$$$$V2.0), 22.6% (active). As to `COc1ccc(NC2CCCN(C(=O)c3ccccc3-c3ncc[nH]3)C2)cc1` (centres undefined), the activation is -6.86% (inactive). In the case of `O=C1[C@H]2[C@@H](c3ccc(C(F)(F)F)cc3)N[C@]3(CCCN(Cc4ccc(Cl)cc4)C3=O)[C@H]2C(=O)N1Cc1ccccc1` it was -7.06% (inactive); in that of `CC(=O)c1ccc(OCC(=O)N(C)C2CCS(=O)(=O)C2)cc1` (centres undefined), -5.08% (inactive); in that of `COc1ccc(C(=O)N/N=C(\C)CC(=O)Nc2ccc(Cl)cn2)cc1`, -4.03% (inactive). In the case of `Nc1nnn(CC(=O)N/N=C/c2ccc(O)cc2)n1` it was -7.14% (inactive); in that of `CCCC(=O)Nc1ncnc2c1ncn2[C@@H]1O[C@@H]2OP(=O)(O)OC[C@H]2[C@H]1OC(=O)CCC`, 42.6% (active); in that of `C[C@@H]1CN([C@@H](C)CO)S(=O)(=O)c2ccc(C#Cc3cccc(F)c3)cc2O[C@H]1CN(C)S(=O)(=O)c1cn(C)cn1`, 7.01% (inactive). In the case of `O[C@H]1C[C@H](c2ccc(Cl)cc2)N(Cc2cccs2)C[C@@H]1n1cc(C2CC2)nn1` it was -5.34% (inactive); in that of `C[C@@H]1Cn2cnc(C(=O)Nc3ccc(CNC(=O)OC(C)(C)C)cc3)c2C(=O)N1`, -0.19% (inactive). Take `COc1ccc(S(=O)(=O)N2CCCCC2)cc1C(=O)NC1CCS(=O)(=O)C1` (centres undefined): the activation is -9.4% (inactive).

Take `COCC1CCCCN1C(=O)c1cc(COc2ccc(C)c(C)c2)on1` (centres undefined): the activation was -6.78% (inactive).

Turning to `O=S(=O)(NCCc1ccncc1)c1ccccc1`, the activation was -6.62% (inactive). In the case of `Cc1ccc(S(=O)(=O)N2C[C@H]3n4c(=O)ccc(=O)n4C[C@H](OC(=O)NC4CCCC4)[C@@]3(O)C2)cc1` it was 8.63% (inactive). In the case of `Cc1ccc(NC(=O)c2ccco2)cc1` it was 4.37% (inactive); in that of `Cc1cccc(C(=O)NC2CCN(CC(=O)Nc3cccc(Cl)c3)CC2)c1`, -3.65% (inactive).

As to `Cc1[nH]c2ccccc2c1C(=O)C(=O)NCc1nnnn1-c1cccc(F)c1`, the activation was -2.65% (inactive). In the case of `Cc1cccc(C)c1NC(=O)CNC(=O)c1ccc(N2CCOCC2)c([N+](=O)[O-])c1` it was -5.41% (inactive); in that of `CNC(=O)c1ccc(CN(C)C(=O)c2cc(C3CC3)nc3c2cnn3C(C)C)cc1`, -10% (inactive); in that of `CNC(=O)C1CN(C(=O)c2cccc(S(=O)(=O)N3CCc4ccccc43)c2)c2ccccc2O1` (centres undefined), 1.53% (inactive).

For `COC(=O)C[C@H]1C[C@@H]2c3cc(NC(=O)Nc4ccccc4)ccc3O[C@@H]2[C@@H](CO)O1`, the activation was 6.99% (inactive). In the case of `COc1ccc(OC)c(NC(=O)C2CCCN2S(=O)(=O)c2ccc3c(c2)CC(C)N3C(C)=O)c1` (centres undefined) it was -3.21% (inactive). For the compound `COc1ccc(C(=O)OCC(=O)Nc2cc(C)on2)cc1F`, the activation was 1.88% (inactive). Take `O=C(C[C@H]1C[C@@H]2c3cc(NC(=O)C4CCC4)ccc3O[C@@H]2[C@H](CO)O1)NC1CCCCC1`: the activation is -4.88% (inactive). In the case of `O=C(CNC(=O)c1ccccc1)NCC(=O)OCc1ccc(Cl)cc1` it was -2.62% (inactive); in that of `CC1(C)CN(CCc2ccccc2)C(=O)[C@H]1CC(=O)Nc1ccc(Br)cc1`, -0.64% (inactive); in that of `COc1ccc(C/C(C)=N/NC(=O)c2cc(C)oc2C)cc1`, -9.63% (inactive).

Turning to `CC(C)[C@H](NC(=O)c1ccccc1F)C(=O)Nc1cccc(S(=O)(=O)N2CCOCC2)c1`, the activation was 4.82% (inactive). In the case of `CCc1c(N=O)c(-c2ccccc2)n(O)[n+]1[O-]` it was -1.7% (inactive). On to `Cc1cc(=O)c2ccc(NC(=O)c3ccccc3)cc2[nH]1`, for which the activation was 0.43% (inactive).

With `CCC1NC(=O)c2cccnc2-n2c1nc1ccc(C)cc1c2=O` (centres undefined), the activation was 2.84% (inactive). In the case of `C[C@@H]1CN([C@H](C)CO)C(=O)c2cc(-c3ccc(F)cc3)cnc2O[C@H]1CN(C)C(=O)c1ccc(F)cc1` it was -10.7% (inactive); in that of `CC(C)(C)c1nnc(N/N=C/c2ccc(O)cc2)n(N)c1=O`, 21.1% (active). In the case of `CCCCN1C(=O)C(CC(=O)NC(c2ccccc2)c2ccccc2)CC(C(=O)N2CCOCC2)=C1C` (centres undefined) it was -5.21% (inactive).

For `Cc1cc(/C=C2/SC(=O)N(CC(=O)N3CCCC3)C2=O)c(C)n1C`, the activation is 2.6% (inactive). In the case of `CCN(CC)CCN(C(=O)c1ccc2c(c1)CCCC2)c1nc2c(OC)cccc2s1` it was -1.68% (inactive); in that of `COc1cc(C(=O)N2CCOC23CCN(Cc2ccccc2)CC3)cc(OC)c1OC`, 5.01% (inactive). In the case of `COc1cc(C)c(CN2CCN(C(=O)CCC(=O)c3ccc(C)s3)CC2)cc1OC` it was -4.23% (inactive); in that of `CC1(C2CC2)NC(=O)N(CC(=O)N2CCN(c3ccccc3F)CC2)C1=O` (centres undefined), 1.69% (inactive); in that of `O=C(c1ccc(CS(=O)Cc2ccccc2Cl)o1)N1CCN(c2ccccc2)CC1` (centres undefined), 2.13% (inactive). Take `S=C(NN=Cc1ccccn1)Nc1ccccn1`: the activation was 12.6% (inactive).

Turning to `COc1cc(NC(=O)C2=C(C)OCCS2)c(Cl)cc1C(=O)NCCCN1CCCC(C)C1` (centres undefined), the activation was -6.54% (inactive).
